Pf growth 48h – P. falciparum growth inhibition at 48 hours (one generation); Potency, µM (doses to about 28.7 µM), actives largely listed as inhibitors; 310,000 compounds, 5.9% hits; P. falciparum luciferase growth in erythrocytes, 48 h
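Luciferase-expressing P. falciparum in infected erythrocytes (2% hematocrit, 0.1% parasitemia final) in RPMI 1640/0.5% Albumax were exposed to compound for 48 hours at 37 C, 5% CO2; growth read as luminescence.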
NS1 inh – influenza NS1 inhibition; Potency, µM (series often up to 46.1 µM); 270,000 compounds, 0.4% hits; AID 2326; calls by dose curve; note: actives are rising curves; nearly all actives have a fitted effect of over 50% in size
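Growth recovery, yeast-based: influenza A NS1 expressed in S. cerevisiae causes slow growth, and suppressors are detected by OD600. The parent strain without NS1 is used as positive control.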
Shiga inhibitor – inhibitors of Shiga toxin in Vero cells | Vero cells, Shiga toxin protein synthesis inhibition reporter | inhibition, % at 38.7 µM | 290,000 compounds, 9.2% hits | AID 2315; in the data active = inhibition mostly above about 28%, no sharp cut-off; inactive = mostly below about 43%
Pf growth 96h – P. falciparum growth inhibition at 96 hour, primary screen for plastid delayed-death inhibitors; Potency, µM (series often up to 28.7 µM), hits mostly inhibitors; P. falciparum luciferase reporter growth, 96 h; AID 504834; 320,000 compounds, 6.9% hits
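Two-generation exposure (96 h) targets delayed-death phenotype. Reporter parasites carrying integrated firefly luciferase, in red cells at 2% hematocrit and 0.05% parasitemia final, kept at 37 C, 5% CO2; luminescence loss indicates inhibition.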
Giardia FBPA inh – inhibitors of Giardia lamblia fructose-1,6-bisphosphate aldolase; A8B2U2; purified Giardia FBPA; Potency, µM (doses to about 59.6 µM), actives largely listed as inhibitors; 290,000 compounds, 0.71% hits; AID 2451; note: nearly all actives have a fitted effect of over 55% in size
Target sequence (A8B2U2 whole entry, looked up): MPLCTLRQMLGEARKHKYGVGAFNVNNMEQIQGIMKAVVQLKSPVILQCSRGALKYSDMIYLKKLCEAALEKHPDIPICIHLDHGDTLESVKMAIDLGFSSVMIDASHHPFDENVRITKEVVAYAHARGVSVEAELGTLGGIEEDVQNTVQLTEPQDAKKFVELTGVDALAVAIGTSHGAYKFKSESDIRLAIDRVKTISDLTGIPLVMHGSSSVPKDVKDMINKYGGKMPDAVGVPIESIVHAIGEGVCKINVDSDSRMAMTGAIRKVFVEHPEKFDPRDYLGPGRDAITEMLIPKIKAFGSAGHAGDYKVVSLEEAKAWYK
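Giardia FBPA (40 nM reagent) was preincubated 10 min at RT with compound (up to 57.5 uM final), then substrate plus GAPDH/TPI/NAD/arsenate coupling system with diaphorase/resazurin was added; resorufin fluorescence (525/598 nm) was read after 20 min.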
CHX counter – affects cycloheximide protein synthesis inhibition readout, counter-screen | cell reporter, cycloheximide protein synthesis inhibition counterscreen | max response, % | 300,000 compounds, 12% hits | AID 2314; in the data active = max response mostly above about 13%, no sharp cut-off; inactive = mostly below about 14%; note: read at 38.3 µM for the half of the compounds with a filed dose
Hits are given with their value; . = inactive; ? = inconclusive; / = no result shown; + = active, no number; [ ] = another dose, or the depositor's remark. Compounds with a hit are over-represented: about 21% of the library has one in this group of screens. Unless noted, calls come from the whole dose curve; as a rule, active = well fitted curve in the direction sought with a large enough effect; inconclusive = small, poorly fitted or top-dose-only effect, or another doubt; inactive = no such curve, though single readings can be large; an effect the other way counts as inactive or inconclusive.

SMILES	Pf growth 48h	NS1 inh	Shiga inhibitor	Pf growth 96h	Giardia FBPA inh	CHX counter
COc1cc2c(=O)n(CCC(=O)NCC3CCCO3)c(=O)n(CC(=O)Nc3ccc(C)cc3C)c2cc1OC (stereo not given)	.	.	.	?	.	.
O=C(CCNS(=O)(=O)c1ccccc1C(F)(F)F)NCCCc1ccccc1	.	/	/	.	/	/
Cc1ccccc1Cn1c(=N)n(CC(O)c2ccco2)c2ccccc21 (stereo not given)	9.3µM	.	.	?	.	.
COc1ccc(/C=C(\C#N)C(=O)NCC(c2ccc(F)cc2)N2CCOCC2)cc1 (stereo not given)	?	.	.	?	.	.
Cc1onc(-c2ccccc2Cl)c1C(=O)N[C@H]1C(=O)N2[C@H]1SC(C)(C)[C@H]2C(=O)O	.	/	/	.	.	/
COc1ccc(-c2nc3c4c(ncn3n2)-c2ccccc2CC42CCCC2)cc1	.	.	.	.	.	.
c1ccc(-n2nnc3cnccc32)cc1	.	.	.	?	.	23.6
COc1ccc2nc3sc(C(=O)NCCCN4CCc5ccccc5C4)cc3cc2c1	?	.	.	.	.	28
CCC(C)(C)NC(=O)COc1ccc(OCc2ccccc2)cc1	.	/	.	.	.	.
CCOC(=O)CNC(=O)COc1coc(CN2CCN(c3ccc(F)cc3)CC2)cc1=O	.	.	.	?	/	.
O=C(O)c1ccccc1/C=N/Nc1ccc(S(=O)(=O)N2CCCC2)cc1[N+](=O)[O-]	?	.	.	?	.	.
Cc1ccn2cc(C34CC5CC(CC(C5)C3)C4)nc2c1	.	.	95	?	.	35
Cc1csc(SCC(=O)Nc2nc(-c3ccccc3)cs2)n1	.	.	.	.	.	13.2
CCOC(=O)N/N=C(\C)c1ccc(Oc2ncccn2)cc1	.	.	.	.	.	.
CC1Oc2ccccc2N(CC(=O)Nc2ccc3c(c2)OCO3)C1=O (stereo not given)	.	.	.	.	.	.
CCOC(=O)c1c(C)nc2sc3c(=O)n(-c4ccc(C(C)=O)cc4)cnc3c2c1-c1ccc(Cl)cc1	/	.	.	3.7µM	.	.
COCCNC(=O)[C@@]1(Cc2ccccc2)C=C[C@@H](C)N1C(=O)OC	/	/	/	/	.	/
COc1ccc(NC(=S)NNc2ccc(S(=O)(=O)Nc3ccccc3C(=O)O)cc2[N+](=O)[O-])cc1	.	?	.	.	.	.
COc1cc2ccc([C@H](C)NCC#N)cc2cc1OC	/	.	/	/	/	/
Cc1cc(C)c2c(=O)[nH]c(SCC(=O)Nc3ccccc3)nc2n1	/	.	.	/	.	.
O=C(Nc1nc2cc3c(cc2s1)OCCO3)c1cccc(N2C(=O)CCC2=O)c1	.	.	35.7	.	.	20.6
Cc1cc(C(C)(C)C)cc(C)c1CCNC(=O)c1c(C)noc1C	13.1µM	/	/	8.28µM	/	/
O=C(COc1ccccc1)c1cn(CC(=O)N2CCOCC2)c2ccccc12	.	.	.	.	.	.
O=C(CSc1nncc2ccccc12)N1CCCCC1	.	/	.	.	.	45
CC(C)CCOc1cccc(OCC(=O)Nc2ccncc2)c1	.	.	.	.	.	.
SMILES	Pf growth 48h	NS1 inh	Shiga inhibitor	Pf growth 96h	Giardia FBPA inh	CHX counter
COc1cccc(N2CCN(C(=O)c3cc4c(OC)c(OC)c(OC)cc4[nH]3)CC2)c1	/	.	.	7.38µM	.	.
O=C1CCCC=C1[C@@H](O)CCOCc1ccccc1	/	/	/	/	.[12.9 µM]	/
O=C(O)CCC(O)=C1S(=O)(=O)OCCOS1(=O)=O	/	.	/	/	/	/
CC1=C(/C=C/C(C)=C\C=C\C(C)=C\C=C\C=C(C)\C=C\C=C(C)\C=C\C2=C(C)C[C@@H](O)CC2(C)C)C(C)(C)C[C@H](O)C1	15µM	/	/	7.6µM	/	/
O=C(O)/C=C/c1coc2ccccc2c1=O	.	.	.	.	.	33
COc1ccc(NC(=O)CCNC(=O)c2ccco2)c(OC)c1	.	.	.	.	.	28
Fc1ccc(/C=N/NC2=Nc3cccc4cccc2c34)cc1	.	.	81.3	.	.	43.0
O=C(Cn1ncc2c(=O)oc3ccccc3c21)NCC1CCCO1 (stereo not given)	.	.	.	?	.	.
NC1=C2NC=N[C@@H]2N(C/C=C\c2ccccc2)C=N1	/	.	/	/	/	/
O=c1c2c3c(sc2nc2n1CCCC2)CCC3	.	.	.	.	.	.
C=CCNC(=O)c1ccccc1NS(=O)(=O)c1ccccc1	.	.	.	9.28µM	.	.
O=C(Nc1nc(-c2cccc([N+](=O)[O-])c2)cs1)c1cccc([N+](=O)[O-])c1C(=O)O	.	.	.	.	.	.
COc1ccccc1CNC(=O)CN1C(=O)c2cccc(N)c2C1=O	.	.	68.4	.	.	39.1
Cc1ccc(CNc2ccc(S(=O)(=O)N3CCOCC3)cc2[N+](=O)[O-])cc1	.	.	.	10µM	.	.
Cc1nc2cc(-c3ccsc3-n3c(C)ccc3C)[nH]n2c(=O)c1Cl	/	.	.	14.7µM	?	.
O=C(NCCc1ccc(Cl)cc1)c1ccc(CNc2c(N3CCOCC3)c(=O)c2=O)cc1	.	.	.	.	.	.
Cc1ccccc1C(O)c1cccnc1 (stereo not given)	.	.	.	.	.	.
Cc1ccc(S(=O)(=O)NCCC(=O)NCC(c2cccs2)N2CCOCC2)cc1 (stereo not given)	.	/	/	.	/	/
Cc1ccc(Sc2ccc(CN3CCCC3)cc2[N+](=O)[O-])cc1	.	.	.	?	.	.
CCC(C(=O)OCC(=O)N1CCN(c2ccc(OC)cc2)CC1)c1ccccc1 (stereo not given)	?	/	/	.	/	/
COc1ccc(CCNC(=O)CSc2cc(=O)[nH]c(N)n2)cc1OC	.	.	.	12µM	.	.
Cc1ccc(-n2c(SCC(=O)Nc3cc(C)on3)nc3c(c2=O)SC(C)C3)cc1 (stereo not given)	0.83µM	.	.	?	.	.
CC1=NN(c2ccccc2)C(=O)[C@@H]1N=Nc1ccc([As](=O)(O)O)c(O)c1	/	.	/	/	/	/
CCCCn1c2c(c(=N)c3ccccc31)CCC2	0.415µM	.	.	?	.	.
Cc1cc(-c2ccccc2)n(-c2cc(N/N=C/c3ccccc3O)ncn2)n1	13.1µM	?	.	.	.	.
SMILES	Pf growth 48h	NS1 inh	Shiga inhibitor	Pf growth 96h	Giardia FBPA inh	CHX counter
CC(C)(C)OC(=O)N[C@H](C(=O)OC(C)(C)C)c1ccc2c(c1)OCO2	12µM	/	/	?	/	/
N#CC1(c2ccccc2)CCC(=O)N1Cc1ccccc1 (stereo not given)	.	.	.	.	.	.
CCc1cc2c(=O)n(Cc3ccco3)c(SCc3c(C)noc3C)nc2s1	?	.	42.2	?	.	12.3
Cc1cc(C)cc(OCC(=O)NC2CCCc3ccccc32)c1 (stereo not given)	?	.	.	8.3µM	.	.
Cn1c(=O)c2c(nc(CO)n2C)n(C)c1=O	.	.	.	.	.	.
CCn1ncc([N+](=O)[O-])c1C(=O)Nc1ccc(C)c(C)c1	.	.	.	?	.	.
CC(=O)OC[C@@H]1O[C@H](C/C=N\OC[C@@H](O)[C@H]2O[C@H]3OC(C)(C)O[C@H]3[C@@H]2O)C=C[C@@H]1OC(C)=O	/	/	/	/	.[12.9 µM]	/
Cc1cc(NC(=O)CSc2nnc(Cc3ccccc3)n2C)no1	.	.	.	.	.	.
Cc1ccc(OCC(=O)N/N=C/c2cn(C)c3ccccc23)cc1	.	.	.	.	.	.
COc1ccc2cc1Oc1ccc(cc1)CC1c3c(cc(OC)c4c3Oc3cc5c(cc3O4)CCNC5C2)CCN1C (stereo not given)	0.52µM	.	.	0.33µM	.	.
